Each structure is given as a SMILES string. In all, about 2,000 compounds were measured (“B-score”: median about -0.0024, highest 2% from about 4 on). Shown is part of a subset that was picked to be rich in the highest values.

This assay concerns Balamuthia mandrillaris (ATCC PRA-291) trophozoites, axenic culture. As to the kind of experiment: primary screen, b score. Particulars: 20 µM. In outline: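 Trophozoites (3,000/well) in axenic medium exposed to library drugs at 20 µM in 0.2% DMSO for 72 h; viability by CellTiter Glo luminescence at 2, 4 and 8 h. Controls: vehicle and freeze-thaw amoeba lysate; B-score corrects row, column and edge effects.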
`CCOC(=O)C1=C[C@@H](OC(CC)CC)[C@H](NC(C)=O)[C@@H](N)C1` showed a B-score of -0.221. With `Cc1c(-c2cnccn2)ssc1=S`, the B-score is 1.58.

`Cc1c(NC(=O)c2cccnc2)c(=O)n(-c2ccccc2)n1C` had a B-score of 12.5. The result for `Cc1c(N(C)C)c(=O)n(-c2ccccc2)n1C` reads 2.34.

With `Cc1c(NC(C)C)c(=O)n(-c2ccccc2)n1C`, the B-score is reported as -2.14.

With `CNC[C@H](O)[C@@H](O)[C@H](O)[C@H](O)CO` [757068-L2], the B-score came out at 1.95. Molecule `C[C@]1(Cn2ccnn2)C(C(=O)O)N2C(=O)CC2S1(=O)=O` (stereo partly drawn) came in with a B-score of -2.49.

Take `OC(CCN1CCCCC1)(c1ccccc1)C1CCCCC1` (stereo not drawn): the B-score amounted to 0.407. The result for `COc1c(N2CCNC(C)C2)c(F)cc2c(=O)c(C(=O)O)cn(C3CC3)c12` (stereo not drawn) reads 0.0884; that for `C[C@@H]1CN(c2c(F)c(F)c3c(=O)c(C(=O)O)cn(C4CC4)c3c2F)C[C@H](C)N1`, -1.44. Molecule `Nc1ccc2cc3ccc(N)cc3nc2c1` came in with a B-score of 1.36. For the molecule `CC[n+]1c(-c2ccccc2)c2cc(N)ccc2c2ccc(N)cc21`, the B-score is recorded as 3.74. `C[n+]1c2cc(N)ccc2cc2ccc(N)cc21` had a B-score of 20.4.

On to `O=C(O)/C=C/C(=O)O`, for which the B-score is listed as 0.597. The molecule `CCCCCCCCCCCCCCCC(=O)OC/C=C(C)/C=C/C=C(C)/C=C/C1=C(C)CCCC1(C)C` gave a B-score of -0.008. With `O=C(CCCN1CC=C(n2c(O)nc3ccccc32)CC1)c1ccc(F)cc1` the figure was -6.32; with `CCCc1cc(C(N)=S)ccn1`, 3.08; with `O=C(O)[C@H](O)[C@@H](O)[C@H](O)[C@H](O)CO`, 0.99.

Molecule `CCCCOc1ccc(C(=O)CCN2CCCCC2)cc1` [130801-L5] had a B-score of -1.2. With `N=C(N)c1ccc(OCCCCCOc2ccc(C(=N)N)cc2)cc1` the figure was 15.2; with `CCCCOc1ccc(C(=O)CCN2CCCCC2)cc1` [130801-L6], -2.14.

As to `CC(C)(O/N=C(\C(=O)N[C@@H]1C(=O)N2C(C(=O)O)=C(C[n+]3ccccc3)CS[C@H]12)c1csc(N)n1)C(=O)O`, the B-score was found to be 1.87. `CN[C@H](CC(C)C)C(=O)N[C@H]1C(=O)N[C@@H](CC(N)=O)C(=O)N[C@H]2C(=O)N[C@H]3C(=O)N[C@H](C(=O)N[C@H](C(=O)O)c4cc(O)cc(O)c4-c4cc3ccc4O)[C@H](O)c3ccc(c(Cl)c3)Oc3cc2cc(c3O[C@@H]2O[C@H](CO)[C@@H](O)[C@H](O)[C@H]2O[C@H]2C[C@](C)(N)[C@H](O)[C@H](C)O2)Oc2ccc(cc2Cl)[C@H]1O` had a B-score of -0.857. On to `Oc1ccc2c3c1O[C@H]1[C@@H](O)CC[C@@]4(O)[C@@H](C2)N(CC2CCC2)CC[C@]314`, for which the B-score stood at 0.0386.

On to `CN1CCC(=C2c3ccccc3Sc3ccccc32)CC1`, for which the B-score is recorded as -1.07. Consider `CN/C(=C\[N+](=O)[O-])NCCSCc1csc(CN(C)C)n1`, for which the B-score was -0.177. For the molecule `CN/C(=C/[N+](=O)[O-])NCCSCc1ccc(CN(C)C)o1`, the B-score is -2.02.

Consider `CN/C(=C\[N+](=O)[O-])NCCSCc1ccc(CN(C)C)o1`, for which the B-score was 14.6.

With `COC(=O)/C=C/C(=O)OC`, the B-score is 1.25.

Molecule `COc1cc(NS(=O)(=O)c2ccc(N)cc2)ncn1` had a B-score of 3.08. The result for `Nc1ccc(S(=O)(=O)Nc2ccc(Cl)nn2)cc1` reads 1.1. In turn, `COc1ccc(NS(=O)(=O)c2ccc(N)cc2)nn1` yielded a B-score of 4.49. `CNC[C@H](O)[C@@H](O)[C@H](O)[C@H](O)CO` [757068-L1] returned a B-score of -0.164. The molecule `Cc1scc2c1N(C(=O)CN1CCN(C)CC1)c1ccccc1NC2=O` came in with a B-score of -4.76. With `N#Cc1nn(-c2c(Cl)cc(C(F)(F)F)cc2Cl)c(N)c1S(=O)C(F)(F)F` (stereo not drawn) the figure was 0.119. `OC[C@@H]1CC[C@H](n2cnc3c(O)ncnc32)O1` came in with a B-score of 0.384.

Take `C#C[C@]1(O)CCC2C3CCC4=CC(=O)CC[C@@H]4C3CCC21CC` (stereo partly drawn): the B-score is given as -1.87. `C#C[C@]1(O)CC[C@H]2[C@@H]3CCC4=CC(=O)CC[C@@H]4[C@H]3CC[C@@]21C` showed a B-score of 5.5. The result for `C#C[C@]1(O)CCC2C3CCC4=CC(=O)CC[C@@H]4C3CC[C@@]21C` (stereo partly drawn) reads 0.0185; that for `CO/N=C(\C(=O)N[C@@H]1C(=O)N2C(C(=O)O)=C(CSc3nc(=O)c(=O)[nH]n3C)CS[C@H]12)c1csc(N)n1`, -0.496; that for `CC(C[N+](C)(C)C)OC(N)=O` (stereo not drawn), 1.72. Molecule `CC(=O)[C@H]1CCC2C3CC=C4C[C@@H](O)CC[C@]4(C)C3CC[C@@]21C` (stereo partly drawn) had a B-score of -1.35. Consider `N=C(N)c1ccc(N=NNc2ccc(C(=N)N)cc2)cc1`, for which the B-score stood at 9.37. Consider `Nc1c2ccccc2nc2ccccc12`, for which the B-score is listed as -0.407. The molecule `CC(=O)c1ccc2c(c1)N(CCCN(C)C)c1ccccc1S2` displayed a B-score of 0.888. With `COc1cc(C(=O)NCCCCCC(=O)O)cc(OC)c1OC` the figure was -2.61. On to `CC1=C(/C=C/C(C)=C/C=C/C(C)=C\C(=O)O)C(C)(C)CCC1`, for which the B-score was found to be 1.46.

As for `NC(=O)c1cc[n+](CC2=C(C(=O)O)N3C(=O)[C@@H](NC(=O)Cc4cccs4)[C@H]3SC2)cc1`, the B-score amounted to 0.071. As to `CCC(C)n1ncn(-c2ccc(N3CCN(c4ccc(OCC5COC(Cn6cncn6)(c6ccc(Cl)cc6Cl)O5)cc4)CC3)cc2)c1=O` (stereo not drawn), the B-score is listed as -1.07.

`CCC(C)n1ncn(-c2ccc(N3CCN(c4ccc(OC[C@H]5CO[C@](Cn6cncn6)(c6ccc(Cl)cc6Cl)O5)cc4)CC3)cc2)c1=O` (stereo partly drawn): the B-score turned out to be 5.45. `CC(C)N1CCN(c2ccc(OC[C@H]3CO[C@](Cn4cncn4)(c4ccc(Cl)cc4Cl)O3)cc2)CC1` came in with a B-score of 2.03. With `O=c1[nH]c(=O)c2ccccc2o1` the figure was 1.88; with `C(=C\c1ccccc1)/CN1CCN(C(c2ccccc2)c2ccccc2)CC1` [255681-L2], 0.414. The molecule `Cc1cn[nH]c1` [285621-L4] returned a B-score of 2.94. For the molecule `Cc1cc(-c2ccc(/N=N/c3ccc4c(S(=O)(=O)O)cc(S(=O)(=O)O)c(N)c4c3O)c(C)c2)ccc1/N=N/c1ccc2c(S(=O)(=O)O)cc(S(=O)(=O)O)c(N)c2c1O`, the B-score stood at 11. `CN(C)CC(c1ccc(O)cc1)C1(O)CCCCC1` (stereo not drawn) registered a B-score of -2.24.

Regarding `Nc1nc(O)c2nc(CNc3ccc(C(=O)N[C@@H](CCC(=O)O)C(=O)O)cc3)cnc2n1` [131189-L3], the B-score is listed as -0.599.

With `C[N+](C)(C)CCOP(=O)([O-])OP(=O)(O)OC[C@H]1O[C@@H](n2ccc(N)nc2=O)[C@H](O)[C@@H]1O`, the B-score is given as -1.73. As to `CN(C)c1ccc(C(=C2C=CC(=[N+](C)C)C=C2)c2ccc(N(C)C)cc2)cc1`, the B-score turned out to be 9.22. In turn, `O=C(OOC(=O)c1ccccc1)c1ccccc1` registered a B-score of -0.0136. The molecule `CC(C)(C)CC(C)(C)c1cc(Cc2cc(C(C)(C)CC(C)(C)C)cc(-n3nc4ccccc4n3)c2O)c(O)c(-n2nc3ccccc3n2)c1` came in with a B-score of -1.88. The molecule `Cc1ccc(-c2ncc(Cl)cc2-c2ccc(S(C)(=O)=O)cc2)cn1` gave a B-score of 2.78. In the case of `Cc1nc2n(c(=O)c1CCN1CCC(c3noc4cc(F)ccc34)CC1)CCC[C@H]2O`, the B-score is on record as 0.893. On to `OCC(S)CS` (stereo not drawn), for which the B-score is on record as 8.18. With `CC(O)Cn1cnc2c1c(=O)n(C)c(=O)n2C` (stereo not drawn) the figure was -3.33. With `NS(=O)(=O)c1cc(C2(O)NC(=O)c3ccccc32)ccc1Cl` (stereo not drawn), the B-score was 0.358. `O[C@H]1[C@H](O)[C@@H](O)[C@H](O)[C@@H](O)[C@H]1O`: the B-score was -1.95. Turning to `CC(C)/N=C(N)/N=C(\N)Nc1ccc(Cl)cc1` [131550-L2], the B-score worked out at 0.326. As to `CC(C)/N=C(N)/N=C(\N)Nc1ccc(Cl)cc1` [131550-L3], the B-score was -1.38. Take `N=C(NCCCCCCNC(=N)NC(=N)Nc1ccc(Cl)cc1)NC(=N)Nc1ccc(Cl)cc1`: the B-score stood at 20.8. On to `Cc1cccc(C)c1NC(=O)C(C)N` (stereo not drawn), for which the B-score worked out at 0.0863. The result for `CC[C@@H](CO)NC(=O)[C@@H]1C=C2c3cccc4c3c(cn4C)C[C@H]2N(C)C1` [756841-L1] reads 0.825; that for `CC(=O)Oc1cc2c(s1)CCN([C@H](C(=O)C1CC1)c1ccccc1F)C2`, 0.0184; that for `CN[C@@H]1[C@@H](O[C@H]2O[C@H](CO)[C@@H](N)[C@H](O)[C@H]2O)O[C@H]2C[C@@H](N)[C@H](O[C@H]3[C@H](O)[C@@H](O)[C@H](N)C[C@@H]3N)O[C@@H]2[C@@H]1O`, -1.36. Consider `O=C(O)c1ccccc1-c1c2cc(I)c(=O)c(I)c-2oc2c(I)c(O)c(I)cc12`, for which the B-score is listed as 14.8.

`N[C@@H]1[C@H]2CN(c3nc4c(cc3F)c(=O)c(C(=O)O)cn4-c3ccc(F)cc3F)C[C@@H]12` returned a B-score of -1.05. In the case of `C#C[C@]1(O)CCC2C3CCc4cc(OC)ccc4C3CC[C@@]21C` (stereo partly drawn), the B-score was -0.0352. For `COc1cc2c(cc1OC)C(=O)C(CC1CCN(Cc3ccccc3)CC1)C2` (stereo not drawn), the B-score is -0.41. In turn, `c1ccc2c(c1)Nc1ccccc1S2` yielded a B-score of 0.971.

In turn, `CC(=O)N[C@@H]1[C@@H](C(O)[C@H](O)CO)O[C@](O)(C(=O)O)C[C@@H]1O` (stereo partly drawn) registered a B-score of -1.13. The result for `Cc1nc(Nc2ncc(C(=O)Nc3c(C)cccc3Cl)s2)cc(N2CCN(CCO)CC2)n1` [756746-L1] reads 8.3.

In turn, `Cc1nc(Nc2ncc(C(=O)Nc3c(C)cccc3Cl)s2)cc(N2CCN(CCO)CC2)n1` [756746-L2] showed a B-score of 1.19.

Take `C[C@H]1O[C@@H](O[C@H]2[C@@H](O)C[C@H](O[C@H]3[C@@H](O)C[C@H](O[C@H]4CC[C@@]5(C)[C@H](CC[C@@H]6[C@@H]5CC[C@]5(C)[C@@H](C7=CC(=O)OC7)CC[C@]65O)C4)O[C@@H]3C)O[C@@H]2C)C[C@H](O)[C@@H]1O`: the B-score is given as -0.38. As for `CC(=O)Oc1ccccc1C(=O)Nc1ncc([N+](=O)[O-])s1`, the B-score is -0.287.

The molecule `C[C@]12CC[C@H](O)CC1=CCC1C2CC[C@]2(C)C(=O)CC[C@@H]12` (stereo partly drawn) had a B-score of 0.449. The molecule `C=C1C[C@@H]2[C@H](CC[C@]3(C)C(=O)CC[C@@H]23)[C@@]2(C)C=CC(=O)C=C12` yielded a B-score of 7.82. Molecule `C=C1CC2C(CC[C@]3(C)C(=O)CCC23)[C@@]2(C)C=CC(=O)C=C12` (stereo partly drawn) returned a B-score of -0.0158.

(Values after paper PMC6212833.)
